The target of one assay is FLG. Briefly: pooled miR-30 sensor sort-seq; sequence = guide strand. The conditions noted are these: shRNA.
As to TTGATTGTTCCTCATTACGTGT, the sensor-assay potency score (higher = more potent) was -0.377. On the same count and under the same terms, with TAGAGTCTGACTGTACAGGTGA the figure was 0.79; with TCTATTGTTTCTTCTTTCCAGA, -0.556.

The target of a further assay is FLNC. Described as above. As to conditions: shRNA.
Regarding TTGAGGTTGAGGTCACAGGTGC, the sensor-assay potency score (higher = more potent) is -0.307. Consider TAGCTGACAGCACATGAGCCAT, for which the sensor-assay potency score (higher = more potent) is -1.71. As to TAGAGCTTCAGGTCTCCCTTGC, the sensor-assay potency score (higher = more potent) came out at 0.291. On the same count and under the same terms, in the case of TTGGTGACAATAGTGAAGGTGG it was 0.0613. The same measure, in the same setting: in the case of TTGTCGGTGATGTTGGGCCGTG it was -1.35; in that of TAGGCTGACACCAAGCCTGGGT, -0.0141. Still for that read-out and setting: in the case of TTTGATTTTGCTGAGGTCCAGC it was 0.0406. For TTGTCTGTCACATAGGTGTCTG, the sensor-assay potency score (higher = more potent) is -0.552. In the case of TAGGAGACAGCATAGGTGCGAT, the sensor-assay potency score (higher = more potent) is -0.825. On the same count and under the same terms, with TTGTCAGCAAACTTGATGTTGA the figure was -0.54. With TGAGCCATCACCATTGTCCTGG, the sensor-assay potency score (higher = more potent) came out at 0.0505. With TTGAGGTGCTCATTGCACCAGC, the sensor-assay potency score (higher = more potent) is -0.419.

In turn, TTGAACTTGATGGAGACCTCAT had a sensor-assay potency score (higher = more potent) of -0.144. Sequence TTGACTGCAGTCCACTGTGAAG yielded a sensor-assay potency score (higher = more potent) of -1.44.

For the sequence TAGGTGACTTTGCATGTCCCGT, the sensor-assay potency score (higher = more potent) was -0.929.

In turn, TTACAGGTGATCTCTGCCTTGG had a sensor-assay potency score (higher = more potent) of -0.839.

The sequence TACTGCACTCGGTAGGTGCCGT had a sensor-assay potency score (higher = more potent) of -0.627. Same read-out and setting: with TTGACGGTGAAGGTGTCGTTGT the figure was -0.371; with TTGAGGTCACAGGTGCTGCCGA, -0.595.

In the case of TAGGACACAGTGTACGTGCCAT, the sensor-assay potency score (higher = more potent) was -0.557. In turn, TGAACTCTGATGACACACCGGT gave a sensor-assay potency score (higher = more potent) of 0.0555. Still for that read-out and setting: with TTGATGTCCACCTTGCTTGGGC the figure was 0.144. Still for that read-out and setting: with TTGATGGTGATGGTGTACCGGC the figure was -1.25; with TTCAGTGACACGTCCGTGGAGG, -0.25.

For a further assay, the target named is FMNL2. Described as above. As to conditions: shRNA.
As to TTATCTTTAACTTGTCGTCTTC, the sensor-assay potency score (higher = more potent) worked out at 0.239.

As for TAATTCTGCAATTAACTCTTGC, the sensor-assay potency score (higher = more potent) is -0.103. On the same count and under the same terms, in the case of TACAATATTAATAAACTGCATA it was -0.855; in that of TAGCTTTACATATTTCATCAGC, -0.662; in that of TAGACTGTCTTTGAATTGCTTC, 0.088.

Sequence TTTCTCTAGCTCATGAATCTTT gave a sensor-assay potency score (higher = more potent) of -0.357. Still for that read-out and setting: with TTCTTCTTTTTCTTTGACCATT the figure was -1.21; with TTGAGTATTTGCATCTTTGTAG, 0.305. Turning to TTATAGAGACAGATGCTGCTAT, the sensor-assay potency score (higher = more potent) is 0.344. Sequence TTCTGCAATTAACTCTTGCTGC registered a sensor-assay potency score (higher = more potent) of -0.158. Same read-out and setting: in the case of TTCCATGAGAGCTTGTTCCTGC it was 0.908. Same read-out and setting: with TTATATGCTTTCACAAACCGGA the figure was -0.533.
Also: reference of the scale not given here.
